Screening results (PubChem)
KB-V1 cytotox = KB-V1 MDR subline cytotoxicity; actives 3.4% (n = 400,000); Potency, µM (highest dose often 46.1 µM), hits mostly cytotoxic; KB-V1 MDR cells viability, CellTiter-Glo, 72 h; AID 1347076; also: % is scaled to controls: 0 for no effect and ±100 for the full control effect; nearly all actives have a fitted effect of over 60% in size
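KB-V1 cells (P-gp-expressing MDR subline of KB-3-1) in phenol-red-free DMEM with 10% FBS were exposed to library compounds over a concentration series for 72 h at 37 degrees C. Viability read by CellTiter-Glo luminescence; concentration-effect curves fitted after normalization.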
KB-3-1 cytotox = kills parental KB-3-1 adenocarcinoma cells. KB-3-1 viability, CellTiter-Glo ATP luminescence, 72 h. Potency, µM (top dose mostly 46.1 µM), hits mostly cytotoxic. actives 1.4% (n = 400,000). AID 1347075; also: % is scaled to controls: 0 for no effect and ±100 for the full control effect; nearly all actives have a fitted effect of over 60% in size
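Multi-concentration cytotoxicity screen in KB-3-1 cells grown in DMEM lacking phenol red with 10% FBS. After 72 h at 37 °C with compound, ATP-dependent luminescence was recorded.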
SW480 rerep = induces DNA re-replication in SW480 colon adenocarcinoma cells; Potency, µM (doses to about 46.1 µM), for inactives: at the top dose re-replication activation, usual class: activators; AID 624297; actives 1.8% (n = 340,000); SW480 DNA re-replication, Hoechst DNA content imaging, 48 h; also: % of control where 0% means no effect; nearly all actives have a fitted effect of over 55% in size
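First, 250 cells per well were seeded. Next, compound or vehicle (23 nL) was pinned in, plates sat 48 hr at 37 C. Finally Hoechst was added for 40 min before fluorescence scanning.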
MCF10A rereplic = induces DNA re-replication in MCF 10a normal breast cells; MCF 10A DNA re-replication, Hoechst nuclear intensity, 48 h; Potency, µM (titrated, usually from 46.1 µM), without a hit: at the top dose activity, positive = re-replication, most hits filed as activators; actives 2.9% (n = 350,000); AID 624296; also: % of control where 0% means no effect; nearly all actives have a fitted effect of over 50% in size
PINK1 modulator = modulators of PINK1 expression; PINK1 immunofluorescence, high-content cytometry, 24 h; Potency, µM (highest dose often 76.6 µM), inactives show top-dose activation (PINK1 increase), usual class: activators; actives 0.2% (n = 410,000); active = well fitted activation curve with a large enough effect; inconclusive = small, poorly fitted or top-dose-only effect; cell line not stated here; also: % of control where 0% means no effect; nearly all actives have a fitted effect of over 65% in size
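Measures PINK1 amount and localization on or inside mitochondria by immunofluorescence. Stable cells get compounds at 5 concentrations for 24 hours before fixation and staining; CCCP controls included.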
Numbers without * were called inactive; i = inactive; ? = inconclusive; . = no result given; [ ] = remark or other dose. Rows were chosen to be rich in hits. Some 6.7% of all compounds tested hit in one or more screens of this group. Unless noted, calls follow the shape of the dose curve; as a rule, active = well fitted curve in the direction sought with a large enough effect; inconclusive = small, poorly fitted or top-dose-only effect, or another doubt; inactive = no such curve, though single readings can be large; an effect the other way counts as inactive or inconclusive. Potency is read from the fitted curve at half-maximal effect.

SMILES	KB-V1 cytotox	KB-3-1 cytotox	SW480 rerep	MCF10A rereplic	PINK1 modulator
Cc1ccc(S(=O)(=O)N2CCCN(S(=O)(=O)c3ccc(C(F)(F)F)cc3)CC2)cc1	?	i	9%	7.3µM*	18%[38.3 µM]
Nc1nc(Sc2ccc([N+](=O)[O-])cc2[N+](=O)[O-])n[nH]1	i	?	?	-9%	4%
CCOc1cc(C(=O)Nc2ccc(-c3nnc4n3CCCCC4)cc2)cc(OCC)c1OCC	i	i	.	.	0%
CC(C)NC(=O)C1(C)Cc2c(-c3ccc(C(N)=O)cc3)ccnc2O1 (stereo not drawn)	i	i	.	.	-1%
O=C(NCCN1CCN(c2cccc(Cl)c2)CC1)c1cccn2c(=O)c3ccccc3nc12	i	i	10%	26%	1%
c1ccc(COCCN2CCN(CCOCc3ccccc3)CC2)cc1	23µM*	i	-2%	-1%	-2%[38.3 µM]
O=C(Nc1cccc(NC(=O)c2ccco2)c1)c1ccc2c(c1)OCO2	13µM*	i	0%	-26%	5%[38.3 µM]
CC(NC(=O)c1ccc(F)cc1)c1nc2ccccc2n1Cc1ccccc1F (stereo not drawn)	2.1µM*	i	26%	1%	-2%[38.3 µM]
N#CCCn1nc(-c2ccccc2)cc1Nc1ccccc1NC(=O)C(F)(F)F	21µM*	i	0%	-2%	3%
CCOC(=O)CCCCC(=O)c1[nH]c(=O)[nH]c1CSc1nnc2c3ccccc3n(C(C)C)c2n1	15µM*	i	-6%	23%	3%
COc1ccc(NC(=O)C2(C)Cc3c(-c4cccc(C(N)=O)c4)ccnc3O2)cc1OC (stereo not drawn)	i	i	.	.	10%
COCC(=O)Nc1cc(Cl)ccc1C	i	i	4%	1%	0%
CCOc1ccc(C(C(=O)NC2CCCC2)N(Cc2ccccc2)C(=O)c2nsc(Cl)c2Cl)cc1 (stereo not drawn)	?	21µM*	?	13%	0%
CCn1c(SCC(=O)Nc2ccc(OC)c(OC)c2)nnc1-c1cnccn1	i	i	-1%	8%	-2%
O=C(CNc1ccccc1-c1ccccc1)NCc1ccccc1	16µM*	i	5%	15%	1%
CC1=C(C(=O)N(C(C)C)C(C)C)CC(CC(=O)NCCN2CCOCC2)C(=O)N1Cc1ccccc1 (stereo not drawn)	i	i	.	.	1%
CN1CCc2c(sc3nc(SCC(N)=O)n(-c4ccc(Cl)cc4)c(=O)c23)C1	i	i	?	16µM*	0%
Cc1cccc(S(=O)(=O)C(C#N)c2nc3ccccc3nc2N2CC(C)OC(C)C2)c1 (stereo not drawn)	?	?	-6%	0%	?
CCOc1cc(CNC(=O)C2COc3ccccc3C2)cc(OCC)c1OCC (stereo not drawn)	i	i	.	.	-1%
CC1CC(C)CN(c2cc3c(cc2[N+](=O)[O-])C(=O)N(c2ccccc2)C3=O)C1 (stereo not drawn)	i	i	-6%	3%	13%
CC(/C=N/n1c(-c2ccc(Cl)cc2)n[nH]c1=S)=C\c1ccco1	?	?	4%	19%	4%
O=C(CCOc1cccc(Br)c1)Nc1ccc(F)c(S(=O)(=O)N2CCOCC2)c1	23µM*	i	11%	?	1%
Cc1ccc(NC(=O)c2ccc(S(=O)(=O)N3CCC(C)CC3)cc2)nc1	?	26µM*	-1%	6%	10%
COc1ccc(C)cc1NC(=O)Cn1c(=O)n(Cc2nc(C)no2)c(=O)c2ccccc21	i	i	.	.	1%
Cc1cc(S(=O)(=O)N2CCCOC2CNC(=O)C(=O)NCc2ccco2)ccc1F (stereo not drawn)	?	i	?	8.2µM*	2%
SMILES	KB-V1 cytotox	KB-3-1 cytotox	SW480 rerep	MCF10A rereplic	PINK1 modulator
CCOC(=O)c1c(NC(=O)c2ccccc2Br)sc2c1CCc1ccccc1-2	13µM*	i	16µM*	?	?
CCSc1ccccc1C(=O)Nc1cccc(OC)c1	18µM*	i	1%	0%	51%[38.3 µM]
Cc1c(/C=N/NC(=O)c2ccc(O)cc2)c2ccccn2c1C(=O)c1ccc(F)cc1	18µM*	?	-10%	29%	0%
CC[N+](C)(C)c1ccc(/C=C/c2ccncc2)cc1	i	2.3µM*	.	.	.
CC(=O)OCC(=O)N1CCN(c2ccc([N+](=O)[O-])cc2)CC1	i	i	-33%	-3%	-2%
CC(=O)c1sc(Nc2nc3ccc(F)cc3s2)nc1C	i	i	9.2µM*	?	?
CCN(CC(=O)Nc1c(F)cccc1F)C(=O)c1ccc(S(=O)(=O)N2CCC(C)CC2)cc1	21µM*	i	0%	-1%	2%
COc1cc(-c2cc(C)c3c(OC)ccc(OC)c3n2)cc2c1OCCN(C(=O)C(C)c1n[nH]c(=O)c3ccccc13)C2 (stereo not drawn)	.	.	.	.	1%
Cn1c(=O)[nH]c(=O)c2c1nc(N1CCCC1)n2CCCSc1nnnn1-c1ccccc1	6.5µM*	i	9%	?	-1%
Cn1cnc2nc(Cl)nc(Cl)c21	3.7µM*	3.3µM*	1.3µM*	7.3µM*	3%
Cc1ccc(C(=O)CSc2nnc(CNc3ccc(C)cc3C)n2Cc2ccco2)cc1	?	?	12%	?	1%
CCOC(=O)C1=C(N)Oc2cc(O)ccc2C1c1cccnc1 (stereo not drawn)	i	i	0%	-181%[0.0737 µM]	5%
Cc1ccc(NC(=O)Cn2c(=O)n(CCCS(=O)(=O)C3CCCCC3)c(=O)c3ccccc32)cc1F	i	i	.	.	5%
O=C(NC1CCCCC1)c1ccc(S(=O)(=O)N2CCCC2)cc1	16µM*	i	1%	14%	1%[38.3 µM]
O=C(O)COc1ccccc1/C=C1\SC(=Nc2ccc(F)cc2)N(c2ccc(F)cc2)C1=O	?	i	?	6.5µM*	1%
CCc1ccc(OC2(C)CCN(Cc3ccc4c(c3)OCCO4)C2)cc1 (stereo not drawn)	i	i	.	.	?
Cc1nn(-c2ccccc2)c2nc(=O)n(-c3ccccc3)cc12	i	i	-12%	0%[9.22 µM]	-1%
Cc1ccc(S(=O)(=O)Nc2ccccc2C(C(=O)OC(C)(C)C)C(=O)OC(C)(C)C)cc1	?	i	.	.	.
CC(C)(C)OC(=O)NCCCCCNC(=O)c1[nH]cnc1C(=O)Nc1ccon1	i	i	-1%	-1%	1%
CCOc1cc(NC(=O)CC(C)C)c(OCC)cc1NC(=O)CCn1nnc2ccccc21	4.1µM*	?	-2%	-2%	-2%
